The panel holds about 83,000 compounds, 20% with a hit somewhere; the sample as a whole holds those more often.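 The endpoint reported here, percent growth, reads 100 for growth as untreated, 0 for no net growth and -100 for all cells dead.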 A number with no mark means an inactive call. Active and inactive are the calls of the source. How the source made its calls: active means growth percent below 10; inactive means the rest.

The test system of the experiment is MDA-MB-468 breast. In words: NCI-60 one-dose screen, 48 h (100 = growth as untreated, 0 = no growth, -100 = all killed). The following applies: 10 µM unless noted.
On to `CCOC(=O)CC1CSC(N/N=C/c2ccc(F)c(Br)c2)=N1` (stereo unspecified), for which the growth was 116%. Regarding `Cc1csc(NC(=O)c2sc3nc(-c4cccs4)ccc3c2N)n1`, the growth is 82%. Consider `COCc1nc2ccccc2[nH]1`, for which the growth is 102%.

Turning to `Cc1cc2ccccc2c(O)c1C#N`, the growth was 117%. For the compound `Oc1c(CN2CCCC2)cc(CSCc2ccccc2)c2cccnc12`, the growth was -33.1% (active).

For `Nc1cc2c(cc1Cl)-c1ccc([N+](=O)[O-])cc1/C2=N\O`, the growth is 77.7%.

Consider `Cc1ccc2nc(Cl)cc(=O)n2c1`, for which the growth was 112%. `CN(C)c1ccc(-c2ccc3c(c2)c(-c2ccccc2)nc(=O)n3C)cn1`: the growth was 5.69% (active). Turning to `CN(C)CCOc1nc2c3cc([N+](=O)[O-])ccc3nn2c2ccccc12`, the growth was 60.2%. For `CCOC(=O)C1=C(C)Nc2nc3ccccc3n2C1c1ccccc1` (stereo unspecified), the growth is 85.6%. As for `COC(=O)c1ccc(NC(=O)Nc2ccc(C(=O)OC)cc2)cc1`, the growth was 97.9%.

(Values after PubChem BioAssay (NCI).)
